Data: PubChem BioAssay AID2284146 (EPA ToxCast)
Activity calls are given as the source filed them. Rule for the calls: active = hit-call score of the fitted dose curve at least 0.9, where 1 is the maximum; inactive = score below 0.9.

What follows are compounds tested against human Adrenoceptor alpha2A Antagonism, ADRA2A (gene 150) (UniProt P08913) (assay: ERF_TW_GPCR_hADRA2A: Eurofins (ERF) G Protein-Coupled Receptor (GPCR) Radioligand Binding LeadHunter Assay for human Adrenoceptor alpha2A Antagonism).
Chain of human Adrenoceptor alpha2A Antagonism, ADRA2A (gene 150) (P08913 whole entry, looked up): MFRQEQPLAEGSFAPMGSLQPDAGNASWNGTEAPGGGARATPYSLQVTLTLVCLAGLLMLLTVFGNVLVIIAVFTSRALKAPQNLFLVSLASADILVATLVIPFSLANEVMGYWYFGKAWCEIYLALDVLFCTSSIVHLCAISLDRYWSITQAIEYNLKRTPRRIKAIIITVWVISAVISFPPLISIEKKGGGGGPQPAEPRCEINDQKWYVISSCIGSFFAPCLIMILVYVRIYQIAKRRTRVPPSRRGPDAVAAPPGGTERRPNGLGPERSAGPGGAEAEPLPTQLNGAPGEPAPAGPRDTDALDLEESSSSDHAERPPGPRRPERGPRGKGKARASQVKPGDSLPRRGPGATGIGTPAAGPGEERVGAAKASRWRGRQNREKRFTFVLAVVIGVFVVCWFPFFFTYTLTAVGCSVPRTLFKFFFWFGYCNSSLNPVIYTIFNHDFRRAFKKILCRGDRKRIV
Procedure: ERF_TW_GPCR_hADRA2A is a biochemical, single-readout assay that uses extracted gene-proteins in a cell-free assay. Measurements were taken 1 hour after chemical dosing in a 96-well plate. See alpha2A Human Adrenoceptor GPCR Binding (Antagonist Radioligand) Assay, Panlabs.ERF_TW_GPCR_hADRA2A is an assay component calculated from the ERF_TW_GPCR_hADRA2A assay. It is designed to measure radioligand binding using a type of binding reporter as detected by scintillation counting with radiometry technology.Data from the assay component ERF_TW_GPCR_hADRA2A was analyzed at the assay endpoint, ERF_TW_GPCR_hADRA2A, in the positive analysis fitting direction relative to DMSO as the negative control and baseline of activity. Using a type of binding reporter, loss-of-signal activity can be used to understand changes in radioligand binding as they relate to gene ADRA2A. To generalize the intended target to other relatable targets, this assay endpoint is annotated to the gpcr intended target family, where the subfamily is adrenoceptor.
Human recombinant adrenergic alpha2A receptors expressed in CHO-K1 cells are used in modified Tris-HCl buffer pH 7.4. A 2 ug aliquot is incubated with 1.5 nM [3H]Rauwolscine for 60 minutes at 25C. […] Receptors are filtered and washed, the filters are then counted to determine [3H]Rauwolscine specifically bound. […]

Structure (SMILES) | AC50
O=C(/C=C/c1ccc(O)cc1)CC(=O)/C=C/c1ccc(O)cc1 | 1.14 µM (active)
